Reference: PubChem BioAssay
Calls of active or inactive are those of the source.

Tests used:
[1] = tested on: Plasmodium falciparum Sir2 (PF13_0152, Sir2A); experiment: Plasmodium falciparum Sir2A binding compounds – biochemical, small-molecule microarray, 635 nm fluorescence, primary screen (AID 1098); conditions: fluorescence 635 nm, higher = more signal;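 further: score merges spot fluorescence intensity with its signal-to-noise ratio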
[2] = probe aDKK1 binding to arrayed compounds – biochemical, biotinylated probe, 635/667 nm fluorescence, primary screen (AID 1099); conditions: small-molecule microarray, higher = more signal;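 further: score merges 667nm spot fluorescence with signal to noise across triplicate slides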
[3] = probe aCHRDL2 binding to arrayed compounds – biochemical, biotinylated probe, 635/667 nm fluorescence, primary screen (AID 1100); conditions: small-molecule microarray, higher = more signal
[4] = change in splice reporter luminescence, either direction, cell-based, HEK293, spliceosome inhibition project, primary screen (AID 1101); conditions: HEK293 splicing luciferase reporter, 24 h, higher = more signal, called active from +8 up or from −8 down;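 further: HEK293 cells carrying a splicing-competent luciferase reporter gene; test concentration not given here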
[5] = target: Fibroblast growth factor 10 (Homo sapiens) (UniProt O15520); experiment: compounds binding fibroblast growth factor 10 – biochemical, small-molecule microarray, 635 nm fluorescence, primary screen (AID 1102); conditions: FGF10 binding, fluorescence 635 nm, higher = more signal
[6] = tested on: glycogen synthase kinase-3 (GSK3A per assay name; protocol says GSK3B); experiment: compounds binding glycogen synthase kinase-3 – biochemical, small-molecule microarray, 635 nm fluorescence, GSK3A, primary screen (AID 1103); conditions: fluorescence 635 nm, higher = more signal; further: the record names both GSK3A and GSK3B
[7] = target: Epidermal growth factor receptor (Homo sapiens) (UniProt P00533); experiment: compounds binding epidermal growth factor receptor – biochemical, small-molecule microarray, 635 nm fluorescence, primary screen (AID 1104); conditions: EGFR binding, higher = more signal;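 further: score merges 667 nm emission intensity with spot signal to noise over triplicate slides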
[8] = target: Follistatin-related protein 3 (Homo sapiens) (UniProt O95633); experiment: compounds binding follistatin-related protein 3 – biochemical, small-molecule microarray, 635 nm fluorescence, primary screen (AID 1105); conditions: FSTL3 binding, higher = more signal;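 further: score merges emission near 667 nm and signal to noise per printed spot across three slides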
[9] = target: Dickkopf-related protein 1 (Homo sapiens) (UniProt O94907); experiment: small molecules binding DKK1 protein – biochemical, small-molecule microarray, 635 nm fluorescence scan, primary screen (AID 1106); conditions: higher = more signal;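 further: score merges emission near 667 nm with signal to noise over three replicate slides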
[10] = tested on: Inhibin beta A chain (activin A); experiment: small molecules binding activin A – biochemical, small-molecule microarray, 635 nm fluorescence scan, primary screen (AID 1107); conditions: INHBA, higher = more signal;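 further: mouse activin A protein probed at 4.33 µg/mL on printed slides; score merges bound-protein fluorescence near 667 nm with spot signal-to-noise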
[11] = tested on: Human papillomavirus type 1a protein E7 (residues 44-93); experiment: small molecules binding HPV E7 44-93 – biochemical, small-molecule microarray, residues 44-93, 635 nm fluorescence, primary screen (AID 1108); conditions: fluorescence 635 nm, higher = more signal;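 further: E7 fragment applied at 1 µg/mL in TBST for 1 h at 4 C; score combines spot fluorescence with its signal to noise ratio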
[12] = hepatitis C replication reporter changes, two-sided – Huh7 cells, luciferase reporter, HCV replication inhibitor project, primary screen (AID 1109); conditions: Huh7 HCV replicon luciferase reporter, 48 h; higher = more signal;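 further: huh7 hepatoma cells harbouring a luciferase neomycin HCV replicon reporter; luciferase luminescence as measure of HCV replicon replication; test concentration not given here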
[13] = target: Left-right determination factor 2 (Homo sapiens) (UniProt O00292); experiment: small molecules binding LEFTY2 protein – biochemical, small-molecule microarray, 635 nm fluorescence scan, primary screen (AID 1110); conditions: higher = more signal
[14] = target: Calmodulin-1 (Homo sapiens) (UniProt P0DP23); experiment: small molecules binding calmodulin-1 with EGTA – biochemical, small-molecule microarray, Cy5-labelled CALM1, profiling panel (AID 1111); conditions: Cy5-CALM1 binding fluorescence, higher = more signal;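 further: labelled calmodulin applied in Tris saline Tween buffer holding calcium plus EGTA and DTT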
[15] = target: Calmodulin-1 (Homo sapiens) (UniProt P0DP23); experiment: small molecules binding Ca-loaded calmodulin-1 – biochemical, small-molecule microarray, Cy5-labelled CALM1, plus calcium, artefact control for SMM control-protein annotation, profiling panel (AID 1112); conditions: Cy5-CALM1 binding fluorescence, higher = more signal;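 further: score merges spot fluorescence with signal to noise from triplicate slides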
[16] = probe aWnt5a binding to arrayed compounds – biochemical, biotinylated probe, 635/667 nm fluorescence, primary screen (AID 1113); conditions: small-molecule microarray, higher = more signal;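 further: score merges 667 nm fluorescence intensity with signal-to-noise per printed feature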
[17] = probe aShh binding to arrayed compounds – biochemical, biotinylated probe, 635/667 nm fluorescence, primary screen (AID 1114); conditions: small-molecule microarray, higher = more signal;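 further: probe is biotin-labelled aShh protein from a stem cell growth factor screen; measures binding of labelled protein to compounds printed on the slide; score merges feature fluorescence at 667 nm with signal-to-noise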
[18] = probe aNog binding to arrayed compounds – biochemical, biotinylated probe, 635/667 nm fluorescence, primary screen (AID 1115); conditions: small-molecule microarray, higher = more signal;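 further: probe is biotinylated aNog protein used at 0.15 µg/mL for 1 h at 4 C; z-score combines 667 nm fluorescence of each spot with its signal to noise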
[19] = target: Torsin-1A-interacting protein 1 (Homo sapiens) (UniProt Q5JTV8); experiment: compound microarray binding of lysate hLAP1 – cell lysate, small-molecule microarray, COS7 lysate, 635/667 nm fluorescence, primary screen (AID 1116); conditions: 635 nm fluorescence, higher = more signal
[20] = target: Alpha-bungarotoxin (Bungarus multicinctus) (UniProt P60615); experiment: compounds binding labelled alpha-BTX control protein – biochemical, small-molecule microarray, Alexa647 label, 635/667 nm fluorescence, artefact control for SMM control protein annotation, profiling panel (AID 1117); conditions: alpha-BTX-A647 binding fluorescence, higher = more signal
Chain of Alpha-bungarotoxin (Bungarus multicinctus) (P60615 whole entry, looked up): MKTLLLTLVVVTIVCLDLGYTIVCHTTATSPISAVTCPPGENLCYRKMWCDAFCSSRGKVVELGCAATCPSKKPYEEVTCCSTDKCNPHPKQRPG

Chain of Fibroblast growth factor 10 (Homo sapiens) (O15520 whole entry, looked up): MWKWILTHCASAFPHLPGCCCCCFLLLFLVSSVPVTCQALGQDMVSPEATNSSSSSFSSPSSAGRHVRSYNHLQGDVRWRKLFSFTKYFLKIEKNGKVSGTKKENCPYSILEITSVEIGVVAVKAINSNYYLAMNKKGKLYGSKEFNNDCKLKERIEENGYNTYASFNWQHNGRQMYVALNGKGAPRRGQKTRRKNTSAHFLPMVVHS
Chain of Torsin-1A-interacting protein 1 (Homo sapiens) (Q5JTV8 whole entry, looked up): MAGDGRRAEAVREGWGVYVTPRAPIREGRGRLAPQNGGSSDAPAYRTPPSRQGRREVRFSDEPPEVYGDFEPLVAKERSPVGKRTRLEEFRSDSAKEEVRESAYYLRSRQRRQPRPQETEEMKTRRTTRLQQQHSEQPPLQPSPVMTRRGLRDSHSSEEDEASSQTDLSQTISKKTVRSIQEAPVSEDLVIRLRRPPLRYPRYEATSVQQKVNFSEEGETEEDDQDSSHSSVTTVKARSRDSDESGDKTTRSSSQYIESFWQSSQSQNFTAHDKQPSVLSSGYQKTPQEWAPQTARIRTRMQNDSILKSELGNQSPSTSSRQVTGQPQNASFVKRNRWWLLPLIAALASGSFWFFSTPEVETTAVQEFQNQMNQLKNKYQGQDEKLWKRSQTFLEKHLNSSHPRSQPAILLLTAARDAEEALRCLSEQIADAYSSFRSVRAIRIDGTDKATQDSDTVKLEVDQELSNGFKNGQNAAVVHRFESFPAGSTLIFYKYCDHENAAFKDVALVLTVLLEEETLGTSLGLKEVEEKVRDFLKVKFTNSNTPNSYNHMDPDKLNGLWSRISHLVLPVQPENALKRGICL
Chain of Left-right determination factor 2 (Homo sapiens) (O00292 whole entry, looked up): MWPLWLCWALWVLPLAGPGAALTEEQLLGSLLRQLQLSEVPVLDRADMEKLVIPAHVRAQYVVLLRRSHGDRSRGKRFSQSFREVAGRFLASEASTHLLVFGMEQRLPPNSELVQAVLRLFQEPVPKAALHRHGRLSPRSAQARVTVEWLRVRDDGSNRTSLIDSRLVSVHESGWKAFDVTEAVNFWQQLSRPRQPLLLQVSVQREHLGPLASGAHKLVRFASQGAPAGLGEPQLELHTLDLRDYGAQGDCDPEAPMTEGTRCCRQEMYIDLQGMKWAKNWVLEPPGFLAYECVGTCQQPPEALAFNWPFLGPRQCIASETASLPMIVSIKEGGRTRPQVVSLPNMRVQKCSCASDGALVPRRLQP
Chain of Epidermal growth factor receptor (Homo sapiens) (P00533 whole entry, looked up): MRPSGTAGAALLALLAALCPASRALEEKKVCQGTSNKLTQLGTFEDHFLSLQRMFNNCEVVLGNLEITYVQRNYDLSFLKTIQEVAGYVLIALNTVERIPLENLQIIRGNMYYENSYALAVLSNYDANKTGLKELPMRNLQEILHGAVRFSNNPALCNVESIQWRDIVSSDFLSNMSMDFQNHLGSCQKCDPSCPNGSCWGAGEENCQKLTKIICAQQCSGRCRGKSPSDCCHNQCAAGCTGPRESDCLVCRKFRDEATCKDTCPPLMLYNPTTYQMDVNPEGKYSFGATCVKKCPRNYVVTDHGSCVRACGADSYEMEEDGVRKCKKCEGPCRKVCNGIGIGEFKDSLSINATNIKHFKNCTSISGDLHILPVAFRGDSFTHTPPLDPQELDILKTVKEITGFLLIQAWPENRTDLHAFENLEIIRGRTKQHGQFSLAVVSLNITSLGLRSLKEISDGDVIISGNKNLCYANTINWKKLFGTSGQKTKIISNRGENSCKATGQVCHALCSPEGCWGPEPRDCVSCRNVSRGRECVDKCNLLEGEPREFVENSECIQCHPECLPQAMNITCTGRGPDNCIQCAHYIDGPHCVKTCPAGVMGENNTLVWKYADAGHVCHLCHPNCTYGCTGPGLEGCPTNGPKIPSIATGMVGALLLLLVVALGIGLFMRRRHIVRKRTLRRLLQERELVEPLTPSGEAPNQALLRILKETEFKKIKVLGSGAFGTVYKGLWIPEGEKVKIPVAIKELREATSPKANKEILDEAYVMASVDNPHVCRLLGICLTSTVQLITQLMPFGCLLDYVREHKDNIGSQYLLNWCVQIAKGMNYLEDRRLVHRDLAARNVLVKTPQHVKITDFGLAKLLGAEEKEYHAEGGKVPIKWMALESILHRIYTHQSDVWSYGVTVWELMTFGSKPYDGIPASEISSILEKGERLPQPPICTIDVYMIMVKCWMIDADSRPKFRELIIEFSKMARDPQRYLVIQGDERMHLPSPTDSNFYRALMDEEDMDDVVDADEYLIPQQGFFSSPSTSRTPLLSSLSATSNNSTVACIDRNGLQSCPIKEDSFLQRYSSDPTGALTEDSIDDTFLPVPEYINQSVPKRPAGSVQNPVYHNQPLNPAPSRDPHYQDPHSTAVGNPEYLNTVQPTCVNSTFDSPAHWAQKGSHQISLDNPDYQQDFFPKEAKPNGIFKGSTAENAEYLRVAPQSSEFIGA
Chain of Follistatin-related protein 3 (Homo sapiens) (O95633 whole entry, looked up): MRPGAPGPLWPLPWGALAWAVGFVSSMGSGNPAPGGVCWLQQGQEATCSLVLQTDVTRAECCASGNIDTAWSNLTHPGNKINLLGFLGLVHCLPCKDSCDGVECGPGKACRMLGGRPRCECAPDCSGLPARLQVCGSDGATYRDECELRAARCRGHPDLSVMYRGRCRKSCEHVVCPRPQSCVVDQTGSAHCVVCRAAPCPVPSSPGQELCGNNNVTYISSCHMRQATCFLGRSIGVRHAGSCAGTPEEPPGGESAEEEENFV
Chain of Dickkopf-related protein 1 (Homo sapiens) (O94907 whole entry, looked up): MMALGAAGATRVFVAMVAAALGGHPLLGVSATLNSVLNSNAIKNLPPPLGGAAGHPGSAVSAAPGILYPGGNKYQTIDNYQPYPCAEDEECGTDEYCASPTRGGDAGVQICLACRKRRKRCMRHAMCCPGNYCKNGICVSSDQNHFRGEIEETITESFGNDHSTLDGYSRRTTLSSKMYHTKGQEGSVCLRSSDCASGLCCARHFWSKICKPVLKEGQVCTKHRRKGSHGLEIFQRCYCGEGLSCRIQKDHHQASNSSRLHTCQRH

Row | Structure (SMILES) | composite z-score [1] | composite z-score [2] | composite z-score [3] | z-score [4] | composite z-score [5] | composite z-score [6] | composite z-score [7] | composite z-score [8] | composite z-score [9] | composite z-score [10] | composite z-score [11] | z-score [12] | composite z-score [13] | composite z-score [14] | composite z-score [15] | composite z-score [16] | composite z-score [17] | composite z-score [18] | composite z-score [19] | composite z-score [20]
1 | COc1ccc(C#Cc2ccc3c(c2)[C@]2(C(=O)N3)[C@H](C(=O)NC[C@H](O)c3ccccc3)[C@H]3C(=O)O[C@H](c4ccccc4)[C@H](c4ccccc4)N3[C@@H]2c2ccc(OCCO)cc2)cc1 | 1.33 | 0.0324 | 0.236 | -1.46 (inactive) | 1.25 | 1.28 | 0.487 | 1.26 | 0.31 | 0.123 | 1.43 | -2.13 | 0.965 | 0.841 | -0.203 | 0.0037 | 0.327 | -0.611 | 0.952 | 1.76
2 | COc1ccc([Si](C)(C)[C@H]2[C@H](CCn3cc([C@H](O)c4ccccc4)nn3)O[C@@]3(C(=O)N(Cc4cccc(N5CCC5=O)c4)c4ccccc43)[C@@H]2C)cc1 | 1.32 | -0.144 | -0.206 | -1.4 (inactive) | 0.66 | -0.113 | -0.0533 | -0.108 | -0.0723 | 0.714 | -0.268 | -1.73 | 0.183 | 0.318 | 0.193 | -0.114 | 0.0278 | -0.118 | 0.412 | 0.167
3 | NC(=O)NCC#Cc1ccc2c(c1)[C@]1(C(=O)N2)[C@H](C(=O)N2CCCCCCC2)[C@H]2C(=O)O[C@H](c3ccccc3)[C@H](c3ccccc3)N2[C@@H]1c1ccc(OCCO)cc1 | 1.2 | 2.11 | 1.36 | -0.144 (inactive) | 1.29 | 0.748 | 1.35 | 1.63 | 1.75 | 1.53 | 1.18 | -1.03 | 1.04 | 1.99 | 0.897 | 0.83 | 2.19 | 2.19 | 1.45 | 2.02
4 | CCN(CC)c1ccc(N2CC=CC34O[C@@H]5C=CCCOC(=O)C5[C@H]3C(=O)N(CCCCCO)[C@@H]4C2=O)cc1 (stereo not given in full) | -0.144 | -0.0409 | 0.0109 | -0.779 (inactive) | -0.292 | -0.139 | -0.76 | -0.339 | -0.182 | 1.52 | -0.668 | 0.348 | -0.48 | -1.15 | -1.45 | -0.0721 | 0.0756 | -0.025 | 1.04 | -0.66
5 | CCCCC(CC)C(O)C1C=CC2C(=O)N(c3ccccc3)C(=O)C2N1Nc1ccccc1 (stereo not given) | 0.889 | 0.674 | 0.932 | -0.901 (inactive) | 0.753 | 0.0129 | -0.456 | 1.13 | -0.648 | 1.02 | 1.33 | -1.71 | -0.354 | 1.25 | 0.831 | 0.173 | 0.108 | -0.259 | 0.886 | 1.1
6 | N#Cc1ccc(NN2C(C(O)c3cccs3)C=CC3C(=O)N(c4ccccc4)C(=O)C32)cc1 (stereo not given) | 0.15 | -0.0705 | -0.25 | -0.626 (inactive) | 1.18 | 0.349 | 0.55 | 0.642 | -0.271 | 0.207 | 0.809 | -0.0582 | 0.268 | 0.41 | 0.314 | 0.0709 | -0.0977 | 1.43 | 1.52 | 0.122
7 | C=CCN1C(=O)[C@]2(O[C@H](CCO)[C@@H]([Si](C)(C)c3ccc(OC)cc3)[C@@H]2C)c2cc(NC(=O)[C@H](C)O)ccc21 | 1.45 | -0.191 | -0.159 | -1.26 (inactive) | 1.27 | 0.984 | -0.191 | 0.267 | 0.0607 | 0.197 | 0.942 | -4.97 | 0.0707 | 0.737 | -0.217 | -0.0799 | 0.13 | -0.204 | 0.925 | 0.69
8 | C#CCN(C(/C=C/c1ccccc1)CO)C(C(=O)O)c1ccccc1 (stereo not given) | -0.211 | -0.285 | -0.447 | -1.89 (inactive) | 0.0698 | -0.953 | -0.0139 | -0.435 | 0.122 | -0.99 | -0.943 | -0.206 | 0.111 | -0.238 | -0.707 | -0.0981 | -0.2 | -0.242 | -0.58 | 0.127
9 | [N-]=[N+]=Nc1ccccc1[C@@H]1OC(c2ccc(OCCCO)cc2)=N[C@]1(CCS(=O)(=O)c1ccccc1)C(=O)N1CCOCC1 | 1.43 | 1.04 | 0.994 | -0.4 (inactive) | 1.37 | 1.09 | 0.569 | 1.36 | 0.14 | 1.58 | 1.03 | 2.34 | 0.647 | 1.74 | 0.764 | 0.16 | 0.326 | 0.939 | 1.42 | 2.84
10 | N#Cc1ccc(NN2C(C(O)C3CCCCC3)C=CC3C(=O)N(c4ccccc4)C(=O)C32)cc1 (stereo not given) | 0.908 | 0.458 | 0.811 | 1.23 (inactive) | 1.09 | 1.3 | -0.0355 | 1.28 | -0.547 | 0.249 | 1.48 | -0.785 | 0.0137 | 1.82 | 0.779 | 0.0859 | 0.294 | 1.32 | -0.102 | 1.09
11 | C=CCNC(=O)[C@@H]1[C@H]2C(=O)O[C@H](c3ccccc3)[C@H](c3ccccc3)N2[C@H](c2ccccc2OCCO)[C@@]12C(=O)Nc1ccc(C#CC3=CCCCC3)cc12 | 0.71 | -0.0328 | 0.111 | -0.829 (inactive) | 1.22 | 1.32 | 0.478 | 1.38 | 0.479 | 0.982 | 1.41 | -3.27 | 0.604 | 1.09 | 0.17 | -0.0523 | 0.0611 | -0.278 | 0.668 | 1.24
12 | COCCOC(=O)N1C(=O)[C@@]2(c3cc(C#CC4=CCCCC4)ccc31)[C@H](C(=O)N1CCc3cc(OC)c(OC)cc3C1)[C@H]1C(=O)O[C@H](c3ccccc3)[C@H](c3ccccc3)N1[C@@H]2c1ccccc1OCCO | 0.763 | -0.0567 | 0.185 | -0.176 (inactive) | 0.964 | 1.2 | 0.501 | 1 | 0.406 | 0.59 | 0.899 | -1.35 | 0.546 | 0.805 | 0.512 | -0.107 | -0.153 | 0.365 | 0.261 | 0.917
13 | COc1ccc(CCN2C(=O)[C@@]3(Cc4ccccc42)c2ccccc2C(=O)N(Cc2ccccc2Cl)[C@H]3c2ccc(CO)cc2)cc1 | 1.14 | 0.546 | 0.929 | -0.0194 (inactive) | -0.202 | -1.01 | -1.12 | -0.61 | -0.695 | 0.38 | -0.782 | 0.0889 | -0.622 | 0.102 | 0.45 | -0.176 | -0.138 | -0.272 | 0.0577 | 0.0121
14 | C=CC[C@@]1(C(=O)NCC(O)CO)N=C(c2ccc(OCCCO)cc2)O[C@@H]1c1ccccc1N=[N+]=[N-] (stereo not given in full) | 0.663 | 0.854 | 1.12 | -1.25 (inactive) | 0.618 | -0.669 | -0.656 | 0.326 | -0.612 | 1.02 | 1.49 | -0.747 | -0.709 | 1.61 | 0.643 | -0.0846 | 0.0062 | 1.39 | 2.06 | 1.12
15 | C=CCOC(=O)[C@H]1[C@@H]2C(=O)O[C@@H](c3ccccc3)[C@@H](c3ccccc3)N2[C@@H](c2ccc(OCCOC(=O)[C@@H]3C[C@@H]4C(=O)N5CCC[C@H]5C(=O)N4[C@@H]3c3ccc(O)cc3)cc2)[C@]12C(=O)Nc1ccccc12 | 1.53 | -0.294 | 0.0807 | 0.109 (inactive) | 0.629 | 1.28 | 0.586 | 1.21 | 1.45 | -0.23 | 1.4 | -1.81 | 0.677 | 0.823 | 0.0257 | -0.1 | 0.0121 | -0.467 | 0.808 | 1.18
